PubChem BioAssay (NCI)
Compounds without any hit were thinned out: in the full panel of roughly 79,000, 15% have a hit. Calls of active or inactive are those of the source. No stated cut-off is given here; in the data, active means growth inhibition above about 70%; inactive means the rest.

Columns and labels:
[1] = NCI Yeast Anticancer Drug Screen. Data for the rad52 strain (AID 147);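 further: 0% = growth of vehicle-treated control cultures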; settings: S. cerevisiae rad52 mutant growth inhibition, active compounds read high
Method in brief: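 Here a repair-compromised yeast strain receives each compound; its growth is then quantified and normalised to vehicle-only controls.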

[2] = NCI Yeast Anticancer Drug Screen. Data for the rad50EPP+ strain (AID 151);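 further: 0% = growth of vehicle-treated control cultures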; settings: S. cerevisiae rad50 mutant strain, active compounds read high
Method in brief: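 Read-out is yeast growth inhibition relative to vehicle; cells used were the rad50EPP+ strain.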

[3] = NCI Yeast Anticancer Drug Screen. Data for the mgt1 strain (AID 153); settings: S. cerevisiae mgt1 mutant growth inhibition, active compounds read high
Method in brief: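 Measured: inhibition of mgt1 yeast growth by compound, normalized to vehicle-treated cultures.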

[4] = NCI Yeast Anticancer Drug Screen. Data for the rad50 strain (AID 155);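 further: 0% = growth of vehicle-only cultures of the same strain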; settings: S. cerevisiae rad50 strain growth inhibition, active compounds read high
Method in brief: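 Yeast carrying a defined DNA repair defect were exposed to test compounds, and growth was compared with vehicle-treated controls to give percent inhibition.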

[5] = NCI Yeast Anticancer Drug Screen. Data for the mec2-1 strain (AID 157); settings: S. cerevisiae mec2-1 strain, active compounds read high
Method in brief: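 Using mec2-1 yeast: add compound, measure growth, express inhibition versus vehicle-treated cultures.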

[6] = NCI Yeast Anticancer Drug Screen. Data for the rad14 strain (AID 159);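 further: 0% = growth of vehicle-treated control cultures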; settings: S. cerevisiae rad14 strain growth inhibition, active compounds read high
Method in brief: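 Yeast cells carrying a defined DNA-repair defect were exposed to compounds, and growth inhibition was calculated relative to vehicle-treated control cultures.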

[7] = NCI Yeast Anticancer Drug Screen. Data for the sgs1 mgt1 strain (AID 161);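 further: 0% = growth of cultures given vehicle only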; settings: S. cerevisiae sgs1 mgt1 strain, active compounds read high
Method in brief: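 Growth of a repair-deficient yeast mutant was monitored after compound treatment and expressed as inhibition relative to vehicle-treated cultures.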

[8] = NCI Yeast Anticancer Drug Screen. Data for the CLN2oe strain (AID 163);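 further: 0% = growth of vehicle-only control cultures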; settings: S. cerevisiae CLN2oe strain, active compounds read high
Method in brief: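 Whole-cell yeast growth assay. A strain engineered for altered cell-cycle control received compound, and inhibition relative to vehicle-treated cultures was recorded.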

[9] = NCI Yeast Anticancer Drug Screen. Data for the cln2 rad14 strain (AID 165);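 further: 0% = growth equal to vehicle treated cultures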; settings: S. cerevisiae cln2 rad14 strain, active compounds read high
Method in brief: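 Yeast strain cln2 rad14, bearing defects in cell cycle control and DNA repair, serves as the test system; values reflect growth inhibition compared with vehicle.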

[10] = NCI Yeast Anticancer Drug Screen. Data for the bub3 strain (AID 167); settings: S. cerevisiae bub3 mutant strain, active compounds read high
Method in brief: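 Compounds were applied to a genetically altered yeast strain carrying a cell-cycle control defect. Growth inhibition was scored against vehicle-treated controls.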

[11] = NCI Yeast Anticancer Drug Screen. Data for the wt2 strain (AID 169);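 further: 0% = growth of vehicle-treated yeast cultures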; settings: S. cerevisiae wt2 strain growth inhibition, active compounds read high
Method in brief: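 Treated yeast vs. vehicle-treated yeast: growth inhibition determined.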

[12] = NCI Yeast Anticancer Drug Screen. Data for the mlh1 strain (AID 171);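 further: 0% = growth of vehicle-treated control cultures of the same strain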; settings: S. cerevisiae mlh1 strain growth inhibition, active compounds read high
Method in brief: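 A yeast strain with a defined genetic lesion serves as the test organism. Cultures receive compound or vehicle, and growth is measured.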

[13] = NCI Yeast Anticancer Drug Screen. Data for the sgs1 strain (AID 173);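 further: 0% = growth of vehicle-only control cultures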; settings: S. cerevisiae sgs1 mutant, active compounds read high
Method in brief: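 A genetically defined yeast mutant is incubated with the test compound, and its growth is compared to that of the same strain given vehicle.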

[14] = NCI Yeast Anticancer Drug Screen. Data for the mlh1 rad18 strain (AID 175); settings: S. cerevisiae mlh1 rad18 strain growth inhibition, active compounds read high
Method in brief: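 Steps: expose repair-defective yeast to compound; measure growth; express inhibition against vehicle-treated controls.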

[15] = NCI Yeast Anticancer Drug Screen. Data for the rad18 strain (AID 177); settings: S. cerevisiae rad18 mutant growth inhibition, active compounds read high
Method in brief: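 Measured value is growth inhibition of a yeast strain bearing a DNA repair alteration, referenced to vehicle-treated cells.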

[16] = at 5.0 µM (retest, dose inferred, filed as 0.5)
[17] = at 50.0 µM (retest, dose inferred, filed as 5.0)

Measured: growth inhibition

CCOC(=O)c1ccc(NC(=O)O/N=C(/Cl)C(C)C)cc1
inactive: [1]; at 1.2 µM -2% | [1]; at 3.7 µM 3% | [1]; at 11.0 µM 14% | [1]; at 33.0 µM 58% | [2]; at 1.2 µM 1% | [2]; at 3.7 µM 8% | [2]; at 11.0 µM 22% | [2]; at 33.0 µM 44% | [3]; at 1.2 µM -3% | [3]; at 3.7 µM -7% | [3]; at 11.0 µM -5% | [4]; at 1.2 µM -1% | [4]; at 3.7 µM 4% | [4]; [16] 5% | [4]; at 11.0 µM 7% | [4]; at 33.0 µM 48% | [4]; at 50.0 µM 55.4% | [5]; at 1.2 µM 1% | [5]; at 3.7 µM 1% | [5]; [16] -19% | [5]; at 11.0 µM 3% | [5]; at 33.0 µM 45% | [6]; at 1.2 µM -4% | [6]; at 3.7 µM -5% | [6]; at 11.0 µM -2% | [6]; at 33.0 µM 2% | [7]; [16] -12% | [8]; at 1.2 µM -2% | [8]; at 3.7 µM 2% | [8]; at 11.0 µM -5% | [8]; at 33.0 µM -22% | [9]; [16] 17% | [9]; at 50.0 µM 63.4% | [10]; at 1.2 µM 9% | [10]; at 3.7 µM 18% | [10]; [16] -7% | [10]; at 11.0 µM 28% | [10]; at 33.0 µM 55% | [11]; at 1.2 µM -4% | [11]; at 3.7 µM -8% | [11]; at 11.0 µM 10% | [12]; at 1.2 µM -6% | [12]; at 3.7 µM -4% | [12]; at 11.0 µM -4% | [13]; at 1.2 µM -3% | [13]; at 3.7 µM -4% | [13]; at 11.0 µM 28% | [14]; [16] -7% | [14]; at 50.0 µM 69.1% | [15]; at 1.2 µM -5% | [15]; at 3.7 µM -5% | [15]; at 11.0 µM -1% | [15]; at 33.0 µM 12%
active: [1]; at 100.0 µM 98% | [2]; at 100.0 µM 87% | [3]; at 33.0 µM 73% | [3]; at 100.0 µM 99% | [4]; [17] 92% | [4]; at 100.0 µM 98% | [5]; [17] 95% | [5]; at 50.0 µM 85.5% | [5]; at 100.0 µM 99% | [6]; at 100.0 µM 99% | [7]; [17] 98% | [7]; at 50.0 µM 81.8% | [8]; at 100.0 µM 97% | [9]; [17] 87% | [10]; [17] 97% | [10]; at 50.0 µM 76.6% | [10]; at 100.0 µM 98% | [11]; at 33.0 µM 91% | [11]; at 100.0 µM 99% | [12]; at 33.0 µM 84% | [12]; at 100.0 µM 99% | [13]; at 33.0 µM 93% | [13]; at 100.0 µM 99% | [14]; [17] 95% | [15]; at 100.0 µM 98%

CC1SC2(C(=O)Nc3ccc(Cl)cc32)N(c2ccc(Cl)cc2)C1=O (stereo not drawn)
inactive: [1]; at 1.2 µM -2% | [1]; at 3.7 µM 0% | [1]; at 11.0 µM 17% | [2]; at 1.2 µM -2% | [2]; at 3.7 µM -3% | [2]; at 11.0 µM -1% | [2]; at 33.0 µM -2% | [2]; at 100.0 µM 1% | [3]; at 1.2 µM -5% | [3]; at 3.7 µM -4% | [3]; at 11.0 µM 3% | [4]; at 1.2 µM -14% | [4]; at 3.7 µM 0% | [4]; [16] 20% | [4]; at 11.0 µM 10% | [4]; [17] -1% | [5]; at 1.2 µM -3% | [5]; at 3.7 µM 3% | [5]; [16] 11% | [5]; at 11.0 µM 18% | [5]; [17] 5% | [6]; at 1.2 µM -3% | [6]; at 3.7 µM -2% | [6]; at 11.0 µM 10% | [7]; [16] 15% | [7]; [17] 4% | [8]; at 1.2 µM -7% | [8]; at 3.7 µM -7% | [8]; at 11.0 µM 12% | [9]; [16] -1% | [9]; [17] -11% | [10]; at 1.2 µM 3% | [10]; at 3.7 µM 12% | [10]; [16] 28% | [10]; at 11.0 µM 31% | [10]; [17] 9% | [11]; at 1.2 µM -4% | [11]; at 3.7 µM -5% | [11]; at 11.0 µM -3%
active: [1]; at 33.0 µM 98% | [1]; at 100.0 µM 89% | [3]; at 33.0 µM 98% | [3]; at 100.0 µM 95% | [4]; at 33.0 µM 96% | [4]; at 50.0 µM 99.6% | [4]; at 100.0 µM 96% | [5]; at 33.0 µM 99% | [5]; at 50.0 µM 99.8% | [5]; at 100.0 µM 98% | [6]; at 33.0 µM 99% | [6]; at 100.0 µM 99% | [7]; at 50.0 µM 99.8% | [8]; at 33.0 µM 99% | [8]; at 100.0 µM 81% | [9]; at 50.0 µM 99.5% | [10]; at 33.0 µM 95% | [10]; at 50.0 µM 99.5% | [10]; at 100.0 µM 97% | [11]; at 33.0 µM 98% | [11]; at 100.0 µM 98%
